# From the supplement of paper PMC6555819
# How the values were obtained:
# Experiment in all cases: PBM binding z-score (relative to random genomic background probes); higher = stronger binding; sequences stand for … in GC…GCGATTGACAGCGTAGAATGAAGG
# [1] = tested on: PPARg:RXRa DBDmut IVT, anti-RXR (DBD mutation: RXRa K156A/R161A, NR concentration 270 nM, RXRa partner concentration 90 nM)
# In short: (§1)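 Ligand-free nuclear receptor dimers were applied to custom Agilent 4×180K protein-binding microarrays whose double-stranded probes carried direct-repeat seeds, single-nucleotide variants, half-site ablations and random human genomic background sequences in 34-nt variable regions. Incubation lasted 1 h. Binding z-scores were computed against the random background probes from regression-normalized fluorescence.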
# [2] = tested on: PPARg:RXRa IVT, anti-PPARg (NR concentration 270 nM, RXRa partner concentration 90 nM)
# In short: as §1
# [3] = tested on: PPARg DBDmut:RXRa IVT, anti-PPARg (DBD mutation: PPARg1 K132A/R137A, NR concentration 270 nM, RXRa partner concentration 90 nM)
# In short: as §1
# [4] = tested on: PPARg DBDmut IVT, anti-PPARg (DBD mutation: PPARg1 K132A/R137A, NR concentration 270 nM)
# In short: as §1
# [5] = tested on: PPARg homodimer (NR concentration 180 nM)
# In short: as §1
# [6] = tested on: PXR:RXRa (NR concentration 270 nM, RXRa partner concentration 90 nM)
# In short: as §1
# [7] = tested on: PXR homodimer (NR concentration 270 nM)
# In short: as §1
# [8] = tested on: RARa:RXR (NR concentration 270 nM, RXRa partner concentration 90 nM)
# In short: as §1
# [9] = tested on: RARa homodimer (NR concentration 270 nM)
# In short: as §1
# [10] = tested on: RARb:RXRa (NR concentration 270 nM, RXRa partner concentration 90 nM)
# In short: as §1
# [11] = tested on: RARb homodimer (NR concentration 270 nM)
# In short: as §1
# [12] = tested on: RARg:RXRa (NR concentration 270 nM, RXRa partner concentration 90 nM)
# In short: as §1
# [13] = tested on: RARg homodimer (NR concentration 270 nM)
# In short: as §1
# [14] = tested on: RXRa DBDmut IVT, anti-RXR (DBD mutation: RXRa K156A/R161A, NR concentration 90 nM)
# In short: as §1
# [15] = tested on: RXRa homodimer (NR concentration 180 nM)
# In short: as §1
# [16] = tested on: THRa:RXRa (NR concentration 90 nM, RXRa partner concentration 90 nM)
# In short: as §1
# [17] = tested on: THRa homodimer (NR concentration 90 nM)
# In short: as §1
# [18] = tested on: VDR homodimer (NR concentration 270 nM)
# In short: as §1
Sequence,PBM binding z-score [1],PBM binding z-score [2],PBM binding z-score [3],PBM binding z-score [4],PBM binding z-score [5],PBM binding z-score [6],PBM binding z-score [7],PBM binding z-score [8],PBM binding z-score [9],PBM binding z-score [10],PBM binding z-score [11],PBM binding z-score [12],PBM binding z-score [13],PBM binding z-score [14],PBM binding z-score [15],PBM binding z-score [16],PBM binding z-score [17],PBM binding z-score [18]
TGTCAAAGTTAAAAGGTAACGTAAGTATCCACAC,-0.253,2.08,1.24,0.84,0.261,0.715,0.361,1.23,0.69,1.33,0.641,1.31,1.09,-0.392,1.22,1.72,-0.237,-0.239
CCTACGGGGCCATTCAGAGGTCATTGATCATATG,0.224,1.43,-1.02,-0.577,4.06,5.55,4.64,5.76,0.566,3.55,4.27,6.22,3.77,2.13,4.07,3.72,1.77,4.91
AGAATGAGGATATTAAGATCAGGGAATTGCGGTC,-0.168,0.03,0.947,0.486,-0.141,-0.209,0.0307,-0.171,0.578,-0.259,-0.295,0.0101,0.354,0.0131,0.0885,0.447,-0.112,0.17
CCTACTGGGCCAAGGTCATCGATCAGTCAAAGCA,4,4.6,-0.807,-0.598,1.98,3.71,0.25,4.34,0.517,3.65,3.75,4.18,3.9,0.883,3.79,3.68,2.69,2.38
ATATGTAGGTTAGCAGGGGTCATTCAGACTAGGC,6.72,6.32,3.05,2.47,4.78,6.38,2.6,6.55,2.44,3.5,4.08,5.19,3.61,1.99,6.36,4.61,1.78,5.34
AATACAGGGTCACTAGGCCAGAGTAGGTACGAAT,3.83,5.94,2.04,1.71,2.24,3.28,0.432,4.51,0.176,4.39,3.61,5.13,4.83,2.83,5.52,3.38,1.27,2.5
CCTTACTGGTCACGAGGTTATAGCACGACGAGCG,1.37,2.01,1.13,0.311,1.78,1.55,0.447,2.19,1.15,2.46,1.98,2.5,1.86,0.396,2.28,1.91,1.11,1.13
CTCGAAAGGTCTTGCTCAGGTGAGTATACCAAAC,0.411,0.795,0.193,-0.313,0.433,0.314,-0.568,0.971,-0.363,1.75,1.29,1.52,1.33,0.0538,0.775,2.67,0.893,-0.0365
GCAGACAGGTGAAACGCAGGTAAGTCAGGGTGGC,0.702,0.327,-0.327,-0.89,-0.504,-0.471,-0.705,0.101,-0.533,0.61,0.216,0.37,0.249,-0.846,0.479,0.9,-0.575,-0.728
CAAACTAGGTCAAGACGTCAAAGTCCGCTTCCCG,7.92,8.15,1.87,1.07,1.86,1.24,-0.0732,2.5,0.685,3.97,3.2,4.09,4.74,1.65,3,2.68,0.895,0.581
GATACAGGGTCAGCTAGAGGCCAGAGTCTGGAAA,1.42,2.41,-0.329,-0.829,2.68,3.16,-0.43,4.74,0.22,4.16,3.39,6.56,5.07,1.7,4.07,2.9,0.144,0.522
CCTTACTGGTCACTCCAGGTTATAGCATCGGAGT,0.949,1.07,0.287,0.23,0.774,0.989,0.586,0.883,1.05,1.53,1.42,0.885,1.32,0.271,0.519,3.26,1.03,0.805
AGTAGCAGGCCAAGTTTGGGTCACTCAAACAAAG,0.369,1.17,-1.1,-1.36,0.195,0.663,-0.57,1.64,-0.486,1.72,2.22,2.3,1.7,-0.435,0.67,2.62,1.08,0.19
ATACCAAGGAGATCGTGAGGTCGTTGATACTAAC,-0.488,-0.258,-0.211,0.112,0.128,1.65,1.21,0.973,-0.464,0.331,0.696,0.264,0.458,0.394,0.833,2.37,1.63,3.26
GCGGCTAGGTCAACTGATGGTCAGCTAAAGCTCG,3.34,3.06,-0.724,-1.01,1.76,1.59,-0.666,2.84,-0.107,4.36,3.7,5.19,5.19,1.17,2.84,2.95,0.698,-0.00796
